40 molecules from PubChem BioAssay (Tox21) can be followed below.

Records with an inconclusive call do not appear. A number with no mark means an inactive call. Active and inactive are the calls of the source. The call rests on the fitted dose curve; in most records, active means well fitted inhibition curve with a large enough effect in the signal ratio in the repeat runs (not every such curve was filed as active); inconclusive means weak or mixed curves; inactive means flat fitted curve, though single readings scatter; the % refers to the signal ratio.
On the % scale 0 is the no-effect control and ±100 the full control effect; potency means the concentration at half of the fitted maximal effect.

Sequence of Progesterone receptor (Homo sapiens) (P06401 whole entry, looked up): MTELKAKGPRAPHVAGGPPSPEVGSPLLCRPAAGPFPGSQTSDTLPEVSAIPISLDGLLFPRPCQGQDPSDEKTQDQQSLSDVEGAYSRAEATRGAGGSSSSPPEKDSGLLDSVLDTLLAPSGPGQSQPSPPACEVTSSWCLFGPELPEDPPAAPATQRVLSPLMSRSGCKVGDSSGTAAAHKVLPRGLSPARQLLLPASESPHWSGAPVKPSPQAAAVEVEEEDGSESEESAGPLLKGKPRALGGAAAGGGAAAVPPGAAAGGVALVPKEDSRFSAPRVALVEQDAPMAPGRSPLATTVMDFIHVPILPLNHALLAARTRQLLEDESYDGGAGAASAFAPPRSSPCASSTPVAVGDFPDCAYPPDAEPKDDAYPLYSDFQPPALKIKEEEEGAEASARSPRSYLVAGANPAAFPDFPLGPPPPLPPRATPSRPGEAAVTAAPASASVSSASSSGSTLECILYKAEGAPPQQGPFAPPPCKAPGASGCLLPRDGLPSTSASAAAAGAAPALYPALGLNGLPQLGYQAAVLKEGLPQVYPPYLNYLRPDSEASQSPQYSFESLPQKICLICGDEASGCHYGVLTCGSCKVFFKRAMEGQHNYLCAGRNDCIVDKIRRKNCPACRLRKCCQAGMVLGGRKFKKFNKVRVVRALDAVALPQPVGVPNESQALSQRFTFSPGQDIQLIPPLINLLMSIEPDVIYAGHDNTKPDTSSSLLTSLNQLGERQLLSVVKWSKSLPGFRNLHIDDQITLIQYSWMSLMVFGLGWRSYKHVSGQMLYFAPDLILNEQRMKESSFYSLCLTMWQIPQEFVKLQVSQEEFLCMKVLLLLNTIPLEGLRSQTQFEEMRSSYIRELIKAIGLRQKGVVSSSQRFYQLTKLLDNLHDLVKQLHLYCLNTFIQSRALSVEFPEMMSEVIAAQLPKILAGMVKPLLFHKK

The target of the experiment is Progesterone receptor (Homo sapiens) (UniProt P06401). In words: qHTS assay to identify small molecule antagonists of the progesterone receptor (PR) signaling pathway (AID 1346795). To be noted: PR-UAS-bla HEK293T, beta-lactamase FRET ratio, 16 h; series mostly up to 92.4 µM; activity change, negative = inhibition: at the top concentration. The source says:
National Center for Advancing Translational Sciences [NCATS]
NIH Chemical Genomics Center [NCGC]
U.S. Environmental Protection Agency [EPA]
National Institutes of Environmental Health Sciences [NIEHS]
National Toxicology Program [NTP]
U.S. Food and Drug Administration [FDA]
Progesterone receptor (PR), a nuclear hormone receptor, plays an important role in development, metabolic homeostasis and reproduction. […] Endocrine disrupting chemicals (EDCs) and their interactions with steroid hormone receptors like PR causes disruption of normal endocrine function. To identify the compounds that inhibit PR signaling, a PR-UAS-bla GripTite cell line i.e. PR-UAS-bla HEK293T (Invitrogen, Carlsbad, CA, USA) containing a beta-lactamase reporter gene under the control of an Upstream Activator Sequence (UAS) was used to screen Tox21 10K compound library.
Tox21 Assay Protocol Summary:
PR-UAS-bla HEK293T cells were dispensed at 3,000 cells/4 uL of assay medium containing 2% charcoal stripped FBS per well into black wall/clear-bottom 1536-well plates using a Multidrop Combi (ThermoFisher Scientific, Waltham, MA) dispenser. After the assay plates were incubated at a 37C and 5% CO2 for 6 hr, 23 nL of compounds dissolved in DMSO, positive controls or DMSO only was transferred to the assay plate by a Pintool station (Kalypsys, San Diego, CA), followed by addition of 1 uL (1nM as final concentration) of Promegestone (R5020) in assay medium using a BioRAPTR FRD (Flying Reagent Dispenser, Aurora Discovery, San Diego, CA). The plates were incubated at 37C and 5% CO2 for 16 hr. Then 1 uL of LiveBLAzer B/G FRET substrate was added using a FRD. After the plates were incubated at room temperature for 2 hours, fluorescence intensity was measured by an Envision plate reader (PerkinElmer, Shelton, CT).
For `C/C(=N\O)[C@@H](C)NCC(C)(C)CN[C@H](C)/C(C)=N/O`, the “activity change, negative = inhibition” value was 0.354% [at 42.5 µM].
On the same count and under the same terms, for `CNCCC(Oc1ccccc1OC)c1ccccc1` (stereo not given) the value was -0.289% [at 42.5 µM].
`CCOC(=O)C(Br)c1ccccc1` (stereo not given): the “activity change, negative = inhibition” value is -0.884%.
As to `O=c1oc2c(O)c(O)cc3c(=O)oc4c(O)c(O)cc1c4c23`, the activity change, negative = inhibition is 7.58% [at 18.9 µM].
The same measure, in the same setting: for `CC1=C(O)C(=O)OC1C` (stereo not given) the value was 9.39%.
The same measure, in the same setting: the result for `CCCS(=O)c1ccc2nc(NC(=O)OC)[nH]c2c1` (stereo not given) reads -11.5% [at 42.5 µM]; that for `COc1ccccc1N1CCN(CCCNc2cc(=O)n(C)c(=O)n2C)CC1`, 8.7% [at 42.5 µM].
Take `CC1=NN(c2cc(Cl)c(S(=O)(=O)O)cc2Cl)C(=O)C1N=Nc1ccc(S(=O)(=O)O)cc1` (stereo not given): the “activity change, negative = inhibition” value was 7.78%.
Still for that read-out and setting: the result for `CCCC(CCC)(C(=O)OCC)C(=O)OCC` reads 9.34% [at 42.5 µM]; that for `CCN(CC)CCNC(=O)COc1ccc(Cl)cc1`, -0.363% [at 42.5 µM].
On to `CCCCc1ccc2nc(NC(=O)OC)[nH]c2c1`, for which the Potency was 4.22 µM (active).
As to `COc1cc(Cl)ccc1Cl`, the “activity change, negative = inhibition” value was 11.9%.
Same read-out and setting: the result for `Cc1c[nH]c(=S)[nH]c1=O` reads -5.11%.
The same measure, in the same setting: the result for `CC(C)=CCC[C@](C)(O)[C@@H]1CC=C(C)CC1` reads 5.96%; that for `CC(C)C1=CC2=CC[C@@H]3[C@](C)(CCC[C@@]3(C)C(=O)O)[C@H]2CC1`, -23.2%.
For the molecule `CCN(CC)CC1CCCCN1CC(=O)N1c2ccccc2C(=O)Nc2cccnc21` (stereo not given), the “activity change, negative = inhibition” value was -17.7% [at 42.5 µM].
Same read-out and setting: for `Cc1ccsc1C(=CCCN1CCC[C@@H](C(=O)O)C1)c1sccc1C` the value was 6.8% [at 42.5 µM]; for `CC(C)C(=O)OC/C=C/c1ccccc1`, -2.1%; for `C=CC(C)(O)CC/C=C(\C)CCC=C(C)C` (stereo not given), 0.14%.
Same read-out and setting: for `CCCCNCCCC` the value was 1.67%; for `COC(=O)c1ccc(OC)cc1`, 5.33%.
Same read-out and setting: for `FC(F)(F)C(F)(F)C(F)(F)C(F)(F)C(F)(F)C(F)(F)C(F)(F)C(F)(F)Br` the value was 4.39% [at 42.5 µM]; for `N#CSCC(=O)O`, 7% [at 42.5 µM].
For `CN(CC1(C)CCCO1)S(=O)(=O)c1ccc(Cl)c(S(N)(=O)=O)c1` (stereo not given), the “activity change, negative = inhibition” value was 1.02% [at 42.5 µM].
Same read-out and setting: for `CCOc1ccc(NS(=O)(=O)c2ccc(N)cc2)nn1` the value was 0.0318% [at 42.5 µM]; for `Cc1c(C(=O)NCCO)[n+](=O)c2ccccc2n1[O-]`, 8.82% [at 42.5 µM].
Regarding `ICCc1ccccc1`, the Potency was 59.9 µM (active).
In the case of `CCCNC(C)C(=O)Nc1c(C)csc1C(=O)OC` (stereo not given), the “activity change, negative = inhibition” value was 3.05% [at 42.5 µM].
Still for that read-out and setting: the result for `CCN1CC(CCN2CCOCC2)C(c2ccccc2)(c2ccccc2)C1=O` (stereo not given) reads -7.01% [at 42.5 µM]; that for `Cc1ccc(C=O)s1`, -12.4%; that for `CCCNC(C)(C)COC(=O)c1ccccc1`, -0.339% [at 42.5 µM].
Still for that read-out and setting: the result for `Cc1cc(NS(=O)(=O)c2ccc(N)cc2)nc(C)n1` reads 7.95% [at 42.5 µM].
The same measure, in the same setting: for `CC(=O)OC1C2(C)CCC(C2)C1(C)C` (stereo not given) the value was 0.188%; for `CC1(C)O[C@@H]2C[C@H]3[C@@H]4CCC5=CC(=O)CC[C@]5(C)[C@@]4(F)[C@@H](O)C[C@]3(C)[C@]2(C(=O)CCl)O1`, 7.85% [at 42.5 µM]; for `O=C(O)C(=O)Cc1c[nH]c2ccccc12`, -17.8%.
Consider `C=Cc1ccccc1`, for which the “activity change, negative = inhibition” value is -6.29%.
As to `CC(=O)N(CC(O)CN(C(C)=O)c1c(I)c(C(=O)NCC(O)CO)c(I)c(C(=O)NCC(O)CO)c1I)c1c(I)c(C(=O)NCC(O)CO)c(I)c(C(=O)NCC(O)CO)c1I` (stereo not given), the “activity change, negative = inhibition” value was 4.33% [at 42.5 µM].
Consider `COC(=O)c1ccc2cc(C(=O)OC)ccc2c1`, for which the activity change, negative = inhibition is -25.1% [at 18.9 µM].
Consider `NC(=O)NS(=O)(=O)c1ccc(Cl)cc1`, for which the “activity change, negative = inhibition” value is 5.64% [at 42.5 µM].
The same measure, in the same setting: the result for `Cc1nnc(SCC2=C(C(=O)O)N3C(=O)[C@@H](NC(=O)Cn4cnnn4)[C@H]3SC2)s1` reads -2.12% [at 42.5 µM].
